This note sets out measurements from paper PMC4336329 (PLoS ONE, 2015).

The structures appear in SMILES notation. The whole screen tested about 310,000 compounds, of which about 14,000 (4.5%) showed an effect of 50% or more. The effect is printed as a negative number. Shown is part of a subset that was picked to be rich in strong results.
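Note: peak tail current of the secondary pulse compared with the same well before compound.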

Chain of human ether-à-go-go-related gene (hERG) potassium channel (Q12809 whole entry, looked up): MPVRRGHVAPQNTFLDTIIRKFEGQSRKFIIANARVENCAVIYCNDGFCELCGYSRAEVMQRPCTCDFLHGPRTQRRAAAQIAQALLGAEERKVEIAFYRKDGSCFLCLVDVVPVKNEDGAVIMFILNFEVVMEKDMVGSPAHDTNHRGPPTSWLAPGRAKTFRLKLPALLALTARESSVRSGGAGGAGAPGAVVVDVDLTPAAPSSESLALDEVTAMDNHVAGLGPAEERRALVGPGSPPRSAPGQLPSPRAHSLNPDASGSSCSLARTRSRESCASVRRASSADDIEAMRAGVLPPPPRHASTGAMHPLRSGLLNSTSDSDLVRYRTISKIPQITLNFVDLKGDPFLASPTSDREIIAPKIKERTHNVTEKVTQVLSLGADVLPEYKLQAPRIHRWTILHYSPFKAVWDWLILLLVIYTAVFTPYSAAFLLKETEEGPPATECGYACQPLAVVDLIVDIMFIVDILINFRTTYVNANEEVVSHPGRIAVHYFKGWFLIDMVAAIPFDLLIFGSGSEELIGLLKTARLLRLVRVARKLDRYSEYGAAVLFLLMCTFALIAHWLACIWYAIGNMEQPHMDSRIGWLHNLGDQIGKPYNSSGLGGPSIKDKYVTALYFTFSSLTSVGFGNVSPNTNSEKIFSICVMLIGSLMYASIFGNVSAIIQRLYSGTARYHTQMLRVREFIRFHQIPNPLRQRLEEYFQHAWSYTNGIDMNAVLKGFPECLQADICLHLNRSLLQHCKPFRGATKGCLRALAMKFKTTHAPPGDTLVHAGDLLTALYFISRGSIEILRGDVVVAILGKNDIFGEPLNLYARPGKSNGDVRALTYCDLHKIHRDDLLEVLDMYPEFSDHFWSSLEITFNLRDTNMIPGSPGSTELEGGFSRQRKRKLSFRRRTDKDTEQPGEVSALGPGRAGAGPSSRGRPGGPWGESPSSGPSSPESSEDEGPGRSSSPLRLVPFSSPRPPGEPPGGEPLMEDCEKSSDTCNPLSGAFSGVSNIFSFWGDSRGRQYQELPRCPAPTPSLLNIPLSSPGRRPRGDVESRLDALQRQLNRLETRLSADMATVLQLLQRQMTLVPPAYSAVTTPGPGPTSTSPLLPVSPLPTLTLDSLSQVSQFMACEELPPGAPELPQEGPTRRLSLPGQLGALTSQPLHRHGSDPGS

This experiment has as its target human ether-à-go-go-related gene (hERG) potassium channel (human, UniProt Q12809). As to the kind of experiment: primary screen, population patch clamp on CHO cells stably expressing hERG; higher = less effect of the substance.
In the case of `COc1ccc(/C=N\NC(=O)c2ccccc2)cc1COc1ccccc1`, the “hERG current change (%, negative = inhibition) at 10uM” value stood at 20.6%.
For `Cc1cc(O)c2c(C)c(CC(=O)N3CCN(C(=O)C4COc5ccccc5O4)CC3)c(=O)oc2c1` (centres unmarked) the value was -28%; for `CC1CCCN(CC(=O)Nc2ccc(S(=O)(=O)N3CCCC3)cc2)C1` (centres unmarked), 1.82%; for `Cc1cccn2cc(CCNS(=O)(=O)c3ccc([N+](=O)[O-])cc3)nc12`, -22.7%.
As for `COc1ccc(C(=O)c2ccsc2N)cc1`, the “hERG current change (%, negative = inhibition) at 10uM” value is 3.5%.
For `O=C(O)c1ccccc1C(=O)c1ccc(Sc2ccc(Cl)cc2)c([N+](=O)[O-])c1` the value was 6.94%; for `COc1cccc(CNC(=O)CCCc2nnc3n(C)c(=O)c4sccc4n23)c1`, -22.2%.
Regarding `CCOC(=O)N1CCC(NCCNC(=O)c2ccc(F)cc2)CC1.Cl`, the “hERG current change (%, negative = inhibition) at 10uM” value amounted to -25.2%.
Take `CCN1C(=O)CC(C(=O)Nc2ccc(F)cc2)SC1=Nc1ccc2c(c1)OCO2` (centres unmarked): the “hERG current change (%, negative = inhibition) at 10uM” value was -13.5%.
Take `O=C(CN(Cc1ccc(Cl)cc1)C(=O)c1csnn1)NCc1ccc(F)cc1`: the “hERG current change (%, negative = inhibition) at 10uM” value is listed as -66.6%.
For `CC1CCN(CCCNC(=O)CCc2nnc3n(CCc4ccccc4)c(=O)c4ccccc4n23)CC1`, the “hERG current change (%, negative = inhibition) at 10uM” value was -76.8%.
For `CSc1cccc(CN2CCN(CCC(C)C)C(CCO)C2)c1` (centres unmarked), the “hERG current change (%, negative = inhibition) at 10uM” value is -33.2%.
As to `CC(C)C(=O)NN(C(=O)c1ccccc1)c1ccccc1`, the “hERG current change (%, negative = inhibition) at 10uM” value is listed as 20.4%.
For `CCC1C=C(c2ccccc2)C=CN=C1N(CC)CC` (centres unmarked), the “hERG current change (%, negative = inhibition) at 10uM” value is on record as -61.6%.
As to `Cc1cc(C)nc(SCc2ccc([N+](=O)[O-])cc2)n1`, the “hERG current change (%, negative = inhibition) at 10uM” value is -17%.
Regarding `COC(=O)c1n[nH]n(-c2ccc(F)c(Cl)c2)c1=O`, the “hERG current change (%, negative = inhibition) at 10uM” value came out at 9.84%.
For `COc1ccccc1NC(=O)CN1CCN(c2ccccc2F)CC1`, the “hERG current change (%, negative = inhibition) at 10uM” value is listed as -18.4%.
For the molecule `Cc1nnc(NC(=O)C2=COCCO2)s1`, the “hERG current change (%, negative = inhibition) at 10uM” value is on record as 7.13%.
As to `CCCC(C(=O)Nc1cccc(S(=O)(=O)N2CCCC2)c1)c1ccccc1` (centres unmarked), the “hERG current change (%, negative = inhibition) at 10uM” value turned out to be -48.2%.
Under `CCCNC(=O)c1ccc(N2CCC3(CC2)CC(c2cccc(Br)c2)=NO3)c(NC(=O)c2c(Cl)cccc2Cl)c1` stands 5.92%.
Regarding `Cc1ccc(C(=O)c2sc3c(c2N)c(=O)[nH]c(=O)n3CCc2ccccc2)cc1`, the “hERG current change (%, negative = inhibition) at 10uM” value is reported as 12.2%.
Take `O=C(CCC(=O)N1CCOc2ccc(Cl)cc21)NCCCN1CCOCC1`: the “hERG current change (%, negative = inhibition) at 10uM” value was 6.57%.
Turning to `CC(C)OCCCn1c(=N)c(C(N)=S)cc2c(=O)n3ccccc3nc21`, the “hERG current change (%, negative = inhibition) at 10uM” value is listed as -81.5%.
For `COc1ccc(S(=O)(=O)N2CCOCC2)cc1C(=O)NCC(c1ccco1)N1CCCC1` (centres unmarked) the value was 3%; for `COc1cccc(NC(=O)CN(C)C(=O)Cc2c(C)nc3ccccc3c2C)c1`, -62.8%.
Consider `O=C(Nc1ccc(Cl)cc1C(F)(F)F)C(Sc1cccc[n+]1[O-])c1ccccc1` (centres unmarked), for which the “hERG current change (%, negative = inhibition) at 10uM” value is reported as -81.3%.
`COc1ccc(-c2nc(CS(=O)CC(=O)NCc3ccccn3)c(C)o2)cc1` (centres unmarked): the “hERG current change (%, negative = inhibition) at 10uM” value was determined as 6.44%.
On to `COc1ccc(/C=C(\NC(=O)c2ccc([N+](=O)[O-])cc2)C(=O)NCCCN2CCOCC2)cc1`, for which the “hERG current change (%, negative = inhibition) at 10uM” value is recorded as -77%.
For `O=C(NC1CCCCCC1)c1ccc(CN2CCOCC2)cc1` the value was 11.3%.
Under `O=C(NCCC(=O)N1CCCC1)c1ccccc1Cl` stands 22%.
Under `O=[N+]([O-])c1ccc(-c2c(O)c3ccccc3c3nc4ccccc4nc23)cc1` stands 18%; under `Cc1cc(C)n2nc(SCc3ccc(F)cc3Cl)nc2n1`, -4.5%.
Turning to `Cn1cc(CN2CCC(n3nccc3NC(=O)c3ccccc3Cl)CC2)cn1`, the “hERG current change (%, negative = inhibition) at 10uM” value came to -32.9%.
For `Cc1cccn2c(=O)c3cc(C(=O)NC4CCS(=O)(=O)C4)n(Cc4ccccc4)c3nc12` (centres unmarked) the value was -4.36%; for `COc1ccc2[nH]c(=O)c(CN(C(=O)C(C)C)c3ccccc3OC)cc2c1`, -2.54%.
As to `COc1ccc(C2=NOC(Cn3c(Cc4ccc(Cl)cc4)nc4c3c(=O)n(C)c(=O)n4C)C2)cc1` (centres unmarked), the “hERG current change (%, negative = inhibition) at 10uM” value is -22.1%.
On to `c1ccc(-c2cc(N3CCOCC3)nc(-c3ccccc3)n2)cc1`, for which the “hERG current change (%, negative = inhibition) at 10uM” value came to -5.46%.
Under `COc1ccc(/C=C/c2cc[n+](C(=O)Cc3ccccc3)cc2)cc1.[Cl-]` stands -51.2%.
Under `CC(C)CNC(=S)N1CCC(C(=O)c2ccc(F)cc2)CC1` stands -61.4%; under `CN(C)CCCN(C(=O)c1ccc(S(=O)(=O)N2CCc3ccccc3C2)cc1)c1nc2c(F)cc(F)cc2s1.Cl`, -15.2%.
In the case of `CC(C)(c1ccccc1)c1ccc(OCC(O)CN2CCCC2)cc1.Cl` (centres unmarked), the “hERG current change (%, negative = inhibition) at 10uM” value is given as -60.3%.
As for `CC(NC(=O)c1cccs1)C(c1cccs1)N1CCN(Cc2ccccc2)CC1` (centres unmarked), the “hERG current change (%, negative = inhibition) at 10uM” value is listed as -72.7%.
Under `CN(C(=O)CSc1nc2ccc(Br)cc2c(=O)n1Cc1ccco1)C1CCS(=O)(=O)C1` (centres unmarked) stands -79.6%; under `Cc1ccn2c(NC3CCCC3)c(-c3ccncc3)nc2c1`, -10.2%; under `CN(c1ccc(C(=O)N2CCCCC2)cc1)S(C)(=O)=O`, 10.6%.
Under `CC(C)(C)NC(=O)N1CCC(CO)(Cc2ccccc2Cl)CC1` stands -4.82%; under `O=S(=O)(c1ccc(N2CCCCCC2)nc1)N1CCCC1`, 17.2%; under `CCn1c(=O)c(C(=O)CN(C)Cc2cccc(OC)c2OC)c(N)n(Cc2ccccc2)c1=O`, -50.3%.
For `COCCn1c(SC(C)C(=O)NCC2CCCO2)nc2sc3c(c2c1=O)CCC3` (centres unmarked) the value was -8.18%; for `O=[N+]([O-])c1ccc(Cc2ccccn2)c([N+](=O)[O-])c1`, -50.2%; for `CCCCOP(=O)(c1ccc(N(C)C)cc1)C(O)c1ccc(OC)cc1` (centres unmarked), -2.61%.
For the molecule `Fc1ccc(CNCCc2ccccc2F)cc1`, the “hERG current change (%, negative = inhibition) at 10uM” value was -2.59%.
Under `CCN1Cc2c(/C=C/c3ccccc3)nc3ccc(OC)cc3c2N(c2cccc(Cl)c2)C1` stands -12.5%; under `COc1ccccc1Oc1ccc(S(=O)(=O)N2CCCCC2)cc1NC(=O)CCNC(C)=O`, -55.1%; under `CCc1cc(=O)oc2cc(C)cc(OCC(=O)NCc3ccccn3)c12`, -40%.
For `Cn1ccc(NS(=O)(=O)c2cc(Br)ccc2Br)n1` the value was 0.158%.
For the molecule `Cc1ccc(S(=O)(=O)CCC(=O)OCC(=O)c2c[nH]c3ccccc23)cc1`, the “hERG current change (%, negative = inhibition) at 10uM” value was -8.93%.
For `Nc1ccc(C(=O)OCc2ccncc2)cc1[N+](=O)[O-]` the value was -28.7%.
Under `CCOC(=O)c1c(NC(=O)CSc2nnc(-c3ccccc3)n2CC)sc(C(C)=O)c1C` stands -31%; under `CCCCS(=O)(=O)N1CCC(C(=O)Oc2ccccc2OC)CC1`, -9.14%; under `O=C(Nc1ccncc1)c1ccc2c(c1)OCCO2`, 11.8%.
On to `COc1cc(-c2nc(C(=O)NC3CCCCC3)cc3c2[nH]c2ccccc23)cc(OC)c1OC`, for which the “hERG current change (%, negative = inhibition) at 10uM” value came out at -8.67%.
Regarding `Cn1nc(C(=O)NCCCN2CCCCC2)c2c1-c1ccccc1SC2`, the “hERG current change (%, negative = inhibition) at 10uM” value was -66%.
`Cc1oc(-c2cccc(C(F)(F)F)c2)nc1CN1CCOCC1`: the “hERG current change (%, negative = inhibition) at 10uM” value is recorded as -3.32%.
For `CCCNC(=O)c1cc2cc([N+](=O)[O-])ccc2s1` the value was -9.82%; for `CCn1c(SCC(=O)NC2CCCC2)nnc1-c1ccco1`, 14.8%; for `CC1(C)CC2CN(C(=O)Cc3ccccc3)C(C)(C2)C1` (centres unmarked), 0.0688%.
For `Cc1ccc(Nc2c(-c3ccc(N4CCOCC4)cc3)nc3ncccn23)cc1C`, the “hERG current change (%, negative = inhibition) at 10uM” value was 7.71%.
As to `Cc1ccc(-c2csc(N3CCN(c4cc5c(cc4Cl)nc(-c4ccncc4)n5CCOCCO)CC3)n2)cc1`, the “hERG current change (%, negative = inhibition) at 10uM” value is 4.81%.
Under `COC(=O)c1cc(CNC(=O)c2ccccc2Cl)ccc1OC` stands 0.487%; under `CCCC(c1nnnn1CCc1ccccc1)N1CCN(C(=O)c2ccco2)CC1` (centres unmarked), -49.3%.
As for `Cc1c(NC(=O)OCCNC(=O)COc2ccc(Cl)cc2Cl)sc(=S)n1C`, the “hERG current change (%, negative = inhibition) at 10uM” value is -5.51%.
For `CCOC(=O)N1CCC(N2Cc3cccc(C(=O)NCc4ccc5c(c4)OCO5)c3C2=O)CC1`, the “hERG current change (%, negative = inhibition) at 10uM” value is given as -19.5%.
Turning to `CC(=O)N1CCc2cc(S(=O)(=O)NC(CC(C)C)C(=O)N3CCc4ccccc4C3)ccc21` (centres unmarked), the “hERG current change (%, negative = inhibition) at 10uM” value stood at -26.8%.
For `CCOC(=O)C(CC)/C(C)=N\NC(=O)c1cccc(C)c1` (centres unmarked) the value was 35.5%; for `O=C(Nc1ccc(S(=O)(=O)Nc2ncccn2)cc1)c1cncc(Br)c1`, 10.6%; for `Cc1cc(C)nc(N2CCCC(C(=O)NCc3cccc(C(F)(F)F)c3)C2)n1` (centres unmarked), 16.7%.
As for `CCOC(=O)N1CCC(NC(=O)c2cc(C(=O)NC3CCCC3)ccc2CO)CC1`, the “hERG current change (%, negative = inhibition) at 10uM” value is listed as 12.9%.
For `COc1ccc(C(CNC(=O)C(=O)Nc2ccc3c(c2)OCCO3)N2CCN(C)CC2)cc1` (centres unmarked) the value was -45.1%; for `Cc1ccc(-c2nc(C#N)c(N3CCC(C)CC3)o2)cc1`, 17.5%.
As for `CC(C(=O)N1CCCc2c1c(=O)oc1ccc(O)cc21)N1CCc2ccccc2C1` (centres unmarked), the “hERG current change (%, negative = inhibition) at 10uM” value is -56.5%.
As for `COC(=O)Nc1ccc(S(=O)(=O)NNC(=O)c2c(O)c3ccccc3n(C)c2=O)cc1`, the “hERG current change (%, negative = inhibition) at 10uM” value was 25.9%.
With `Cc1ccc(C2=Nc3ccccc3N=C(c3ccc([N+](=O)[O-])cc3)C2)c(O)c1`, the “hERG current change (%, negative = inhibition) at 10uM” value was -3.53%.
Turning to `O=C(NCCCN1CCOCC1)c1cc2c([nH]c3ccccc32)c(-c2cccc(Br)c2)n1`, the “hERG current change (%, negative = inhibition) at 10uM” value is listed as -40.8%.
With `Cc1ccc(S(=O)(=O)CCC(=O)N2CCN(c3ccc(Cl)cc3)CC2)cc1`, the “hERG current change (%, negative = inhibition) at 10uM” value is recorded as -23.8%.
As for `CC(=O)c1ccccc1C(=O)N(C)C1CCCN(Cc2ccccc2F)C1` (centres unmarked), the “hERG current change (%, negative = inhibition) at 10uM” value is given as 15.2%.
